Records with an inconclusive call do not appear. Activity calls are given as the source filed them. Unless noted, calls follow the shape of the dose curve; as a rule, active = well fitted curve in the direction sought with a large enough effect; inconclusive = small, poorly fitted or top-dose-only effect, or another doubt; inactive = no such curve, though single readings can be large; an effect the other way counts as inactive or inconclusive.
Tests used:
[1] = target: Cytochrome P450 1A2 (Homo sapiens) (UniProt P05177); experiment: p450-cyp1a2 (AID 410; calls by dose curve; also: potency is read from the fitted curve at half-maximal effect)
Sequence of Cytochrome P450 1A2 (Homo sapiens) (P05177 whole entry, looked up): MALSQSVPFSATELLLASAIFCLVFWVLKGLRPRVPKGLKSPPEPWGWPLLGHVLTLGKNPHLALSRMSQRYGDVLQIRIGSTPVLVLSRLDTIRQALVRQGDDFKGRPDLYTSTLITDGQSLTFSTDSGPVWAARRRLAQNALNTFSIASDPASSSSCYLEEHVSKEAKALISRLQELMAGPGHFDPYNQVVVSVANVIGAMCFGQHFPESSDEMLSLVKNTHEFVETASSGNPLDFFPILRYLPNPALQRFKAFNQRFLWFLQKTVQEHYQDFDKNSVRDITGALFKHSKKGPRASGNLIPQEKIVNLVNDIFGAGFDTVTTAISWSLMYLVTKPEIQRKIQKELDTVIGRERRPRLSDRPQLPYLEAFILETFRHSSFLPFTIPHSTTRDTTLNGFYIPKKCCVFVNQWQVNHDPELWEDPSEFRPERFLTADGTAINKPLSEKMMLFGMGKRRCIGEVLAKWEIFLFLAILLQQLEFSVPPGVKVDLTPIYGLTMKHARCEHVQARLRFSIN
Procedure, shortened: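 20nM CYP1A2, 100uM Luciferin-ME (=Km), 100mM KPO4; cpd 10 min RT; +NADPH regen, 60 min RT; stop/detect 20 min; luminescence. Normalized to furafylline 57 uM = full inhibition.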

[2] = target: Glucocorticoid receptor (Homo sapiens) (UniProt P04150); experiment: GR-GFP Redistribution (AID 450;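 active = compounds whose dose series gives a full or clear partial fitted curve of increased nuclear translocation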; also: potency is read from the fitted curve at half-maximal effect); settings: U2OS GR-GFP nuclear translocation, laser cytometry, 2 h
Sequence of Glucocorticoid receptor (Homo sapiens) (P04150 whole entry, looked up, the tested form may be a part): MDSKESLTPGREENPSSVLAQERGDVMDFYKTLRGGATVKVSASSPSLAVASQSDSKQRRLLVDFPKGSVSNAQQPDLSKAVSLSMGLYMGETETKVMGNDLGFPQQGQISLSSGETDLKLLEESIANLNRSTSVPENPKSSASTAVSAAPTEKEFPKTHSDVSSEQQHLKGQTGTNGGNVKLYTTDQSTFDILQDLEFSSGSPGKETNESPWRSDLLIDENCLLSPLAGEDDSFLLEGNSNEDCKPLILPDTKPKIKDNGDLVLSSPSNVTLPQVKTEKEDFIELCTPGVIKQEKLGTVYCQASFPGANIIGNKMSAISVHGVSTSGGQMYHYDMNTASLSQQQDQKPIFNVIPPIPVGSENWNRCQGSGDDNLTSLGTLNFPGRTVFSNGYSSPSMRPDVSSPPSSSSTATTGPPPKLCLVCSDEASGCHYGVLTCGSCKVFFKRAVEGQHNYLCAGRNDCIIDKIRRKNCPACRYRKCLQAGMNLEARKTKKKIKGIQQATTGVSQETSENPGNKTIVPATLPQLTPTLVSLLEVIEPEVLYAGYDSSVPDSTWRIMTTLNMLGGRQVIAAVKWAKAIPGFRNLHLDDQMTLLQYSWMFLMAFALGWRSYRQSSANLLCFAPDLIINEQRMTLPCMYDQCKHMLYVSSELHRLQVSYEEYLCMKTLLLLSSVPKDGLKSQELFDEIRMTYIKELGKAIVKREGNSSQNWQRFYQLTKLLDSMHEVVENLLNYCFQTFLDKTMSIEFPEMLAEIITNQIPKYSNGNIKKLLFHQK

[3] = target: Mitogen-activated protein kinase 10 (Mus musculus) (UniProt Q61831); experiment: JNK3 AlphaScreen Assay (AID 530; active = well fitted curve in either direction with a large enough effect, not every such curve was filed as active;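 also: kinase came from lysate of stimulated human HepG2 cells; signal reports phosphorylation of biotinylated GST-cJun 1-79 at Ser73 with 10 µM ATP; series mostly up to about 57 µM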)
Procedure, shortened: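 Kinase buffer: 20 mM Tris-HCl pH 7.6, 10 mM MgCl2, 1 mM DTT, 0.1 mM Na3VO4, 0.01% Tween-20; ATP 10 uM. Substrate biotin-GST-cJun(1-79), enzyme from activated HepG2 lysates. Detection by Ser73 phospho-antibody AlphaScreen.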

[4] = target: Cytochrome P450 2C9 (Homo sapiens) (UniProt P11712); experiment: qHTS Assay for Inhibitors and Substrates of Cytochrome P450 2C9 (AID 883); also: nearly all actives have a fitted effect of over 60% in size; also: potency is read from the fitted curve at half-maximal effect
Sequence of Cytochrome P450 2C9 (Homo sapiens) (P11712 whole entry, looked up): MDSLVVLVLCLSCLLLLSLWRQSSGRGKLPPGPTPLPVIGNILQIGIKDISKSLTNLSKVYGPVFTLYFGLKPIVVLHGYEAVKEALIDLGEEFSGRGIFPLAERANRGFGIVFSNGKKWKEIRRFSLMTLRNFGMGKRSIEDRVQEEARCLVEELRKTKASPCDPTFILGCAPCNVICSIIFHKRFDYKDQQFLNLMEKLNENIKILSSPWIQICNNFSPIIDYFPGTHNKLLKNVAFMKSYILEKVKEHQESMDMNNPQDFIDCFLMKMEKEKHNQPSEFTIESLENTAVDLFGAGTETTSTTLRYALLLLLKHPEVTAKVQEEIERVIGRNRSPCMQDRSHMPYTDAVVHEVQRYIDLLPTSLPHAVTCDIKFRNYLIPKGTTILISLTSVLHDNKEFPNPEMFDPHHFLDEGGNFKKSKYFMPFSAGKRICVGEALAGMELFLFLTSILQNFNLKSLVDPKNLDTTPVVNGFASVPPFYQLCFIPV
Procedure, shortened: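 Turnover of Luciferin-H (100uM, KM) by 10nM human CYP2C9 was measured over 60 min at 37C with NADPH regeneration; inhibitors and some substrates reduce luminescence. Data normalized to sulphaphenazole 57uM.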

[5] = target: Cytochrome P450 2D6 (Homo sapiens) (UniProt P10635); experiment: qHTS Assay for Inhibitors and Substrates of Cytochrome P450 2D6 (AID 891); also: nearly all actives have a fitted effect of over 60% in size; also: potency is read from the fitted curve at half-maximal effect
Sequence of Cytochrome P450 2D6 (Homo sapiens) (P10635 whole entry, looked up): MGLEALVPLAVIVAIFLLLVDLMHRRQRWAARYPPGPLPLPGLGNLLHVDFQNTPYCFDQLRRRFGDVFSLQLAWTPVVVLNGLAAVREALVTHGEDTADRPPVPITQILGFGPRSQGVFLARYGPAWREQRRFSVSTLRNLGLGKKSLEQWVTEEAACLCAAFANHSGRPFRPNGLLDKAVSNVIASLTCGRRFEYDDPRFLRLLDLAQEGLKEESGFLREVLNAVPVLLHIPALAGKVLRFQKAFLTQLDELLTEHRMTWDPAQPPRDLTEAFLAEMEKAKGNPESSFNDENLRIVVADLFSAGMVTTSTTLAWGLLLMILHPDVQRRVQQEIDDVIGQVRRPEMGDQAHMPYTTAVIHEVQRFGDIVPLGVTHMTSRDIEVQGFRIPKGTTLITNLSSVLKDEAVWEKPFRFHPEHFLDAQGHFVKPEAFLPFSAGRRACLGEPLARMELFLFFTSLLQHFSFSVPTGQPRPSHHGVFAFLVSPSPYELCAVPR
Procedure, shortened: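 Luminescent read-out of luciferin formed by 5 nM human CYP2D6 demethylating 30 uM Luciferin-ME EGE (Km level) over 60 min at room temperature after NADPH regeneration addition. Data normalized to full inhibition by 1.43 uM quinidine.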

[6] = target: Cytochrome P450 2C19 (Homo sapiens) (UniProt P33261); experiment: qHTS Assay for Inhibitors and Substrates of Cytochrome P450 2C19 (AID 899); also: nearly all actives have a fitted effect of over 60% in size; also: potency is read from the fitted curve at half-maximal effect
Sequence of Cytochrome P450 2C19 (Homo sapiens) (P33261 whole entry, looked up): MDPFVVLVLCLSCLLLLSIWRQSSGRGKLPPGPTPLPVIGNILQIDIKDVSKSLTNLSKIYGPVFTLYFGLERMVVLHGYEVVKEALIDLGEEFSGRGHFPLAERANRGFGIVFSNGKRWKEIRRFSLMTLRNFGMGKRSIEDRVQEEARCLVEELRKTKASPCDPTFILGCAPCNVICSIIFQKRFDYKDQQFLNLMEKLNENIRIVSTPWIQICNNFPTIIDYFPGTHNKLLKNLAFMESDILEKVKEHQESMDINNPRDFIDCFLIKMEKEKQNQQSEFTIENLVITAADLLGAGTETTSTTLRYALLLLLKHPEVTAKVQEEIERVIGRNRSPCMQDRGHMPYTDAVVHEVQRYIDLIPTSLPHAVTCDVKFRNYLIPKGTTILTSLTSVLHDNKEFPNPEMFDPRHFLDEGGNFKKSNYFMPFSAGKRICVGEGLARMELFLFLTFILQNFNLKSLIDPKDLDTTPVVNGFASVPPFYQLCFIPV
Procedure, shortened: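 Reactions contain 5nM enzyme, 10uM Luciferin-H EGE (KM) and 50mM KPO4; compound preincubates 10 min at 37C, NADPH regeneration starts turnover for 60 min. Luminescence after detection reagent gives activity.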

[7] = target: Glucocorticoid receptor (Homo sapiens) (UniProt P04150); experiment: GR-EFC Redistribution (AID 451; calls by dose curve; also: potency is read from the fitted curve at half-maximal effect); settings: CHO-K1 GR-EFC translocation, beta-gal luminescence, 2 h
Procedure, shortened: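 Translocation of GR-ED fusion to nuclear EA restores b-gal, read by luminescence after 1 h room-temperature detection. Engineered CHO-K1 biosensor cells, 1,000/well, exposed 2 h at 37 C to titrations up to 46 uM final.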

[8] = target: 3',5'-cyclic-AMP phosphodiesterase 4B (Homo sapiens) (UniProt Q07343); experiment: qHTS Assay for Inhibitors of PDE-IV (AID 607; active = well fitted activation curve with a large enough effect in the main read-out, with a control signal flat, not every such curve was filed as active)
Sequence of 3',5'-cyclic-AMP phosphodiesterase 4B (Homo sapiens) (Q07343 whole entry, looked up): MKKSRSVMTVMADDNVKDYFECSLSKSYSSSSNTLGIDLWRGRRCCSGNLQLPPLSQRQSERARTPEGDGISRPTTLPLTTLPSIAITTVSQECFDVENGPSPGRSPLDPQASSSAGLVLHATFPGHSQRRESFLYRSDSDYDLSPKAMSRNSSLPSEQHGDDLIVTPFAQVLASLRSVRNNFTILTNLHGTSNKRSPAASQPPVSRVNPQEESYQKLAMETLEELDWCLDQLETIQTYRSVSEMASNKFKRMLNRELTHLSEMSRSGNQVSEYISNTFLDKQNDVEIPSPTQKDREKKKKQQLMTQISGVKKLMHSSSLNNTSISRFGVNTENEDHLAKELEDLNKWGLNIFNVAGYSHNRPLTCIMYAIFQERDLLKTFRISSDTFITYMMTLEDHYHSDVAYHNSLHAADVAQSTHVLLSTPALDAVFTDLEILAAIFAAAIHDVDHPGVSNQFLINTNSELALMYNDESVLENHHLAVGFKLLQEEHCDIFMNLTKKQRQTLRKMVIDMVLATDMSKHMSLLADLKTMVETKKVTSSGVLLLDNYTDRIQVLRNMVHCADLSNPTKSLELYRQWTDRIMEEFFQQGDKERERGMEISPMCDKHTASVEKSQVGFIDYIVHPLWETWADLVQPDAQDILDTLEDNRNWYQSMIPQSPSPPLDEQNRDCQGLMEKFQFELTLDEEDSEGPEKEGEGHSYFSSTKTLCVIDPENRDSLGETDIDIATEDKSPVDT
Procedure, shortened: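 ACTOne HEK293 cells carry a modified cAMP-gated CNG channel and express endogenous PDE4; plated 1000 cells/well, compounds up to 22.9 uM final. Membrane-potential dye fluorescence (ex 535/em 590) was read; parental cells received 10 uM forskolin + 100 uM RO 20-1724.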

[9] = target: Cytochrome P450 3A4 (Homo sapiens) (UniProt P08684); experiment: qHTS Assay for Inhibitors and Substrates of Cytochrome P450 3A4 (AID 884); also: nearly all actives have a fitted effect of over 50% in size; also: potency is read from the fitted curve at half-maximal effect
Sequence of Cytochrome P450 3A4 (Homo sapiens) (P08684 whole entry, looked up): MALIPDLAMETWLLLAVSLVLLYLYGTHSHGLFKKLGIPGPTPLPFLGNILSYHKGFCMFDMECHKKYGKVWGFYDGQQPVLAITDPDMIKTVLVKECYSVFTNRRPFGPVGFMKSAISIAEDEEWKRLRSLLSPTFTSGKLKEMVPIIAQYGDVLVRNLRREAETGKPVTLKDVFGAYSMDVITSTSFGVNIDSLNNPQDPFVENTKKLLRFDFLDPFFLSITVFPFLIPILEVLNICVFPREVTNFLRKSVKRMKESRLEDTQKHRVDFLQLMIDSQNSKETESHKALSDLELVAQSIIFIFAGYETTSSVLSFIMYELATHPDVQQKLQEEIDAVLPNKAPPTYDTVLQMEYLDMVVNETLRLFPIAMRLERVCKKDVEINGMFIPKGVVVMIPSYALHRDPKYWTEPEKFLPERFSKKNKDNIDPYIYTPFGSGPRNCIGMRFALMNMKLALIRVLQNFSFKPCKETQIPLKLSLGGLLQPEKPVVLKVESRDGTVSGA
Procedure, shortened: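 Luminescent readout of luciferin produced by CYP3A4 (20 nM) dealkylation of Luciferin-PPXE, 25 uM (its KM). NADPH-driven reaction ran 60 min at RT after 10 min compound preincubation; data scaled to 57 uM ketoconazole as 100% inhibition.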

[10] = target: Cytochrome P450 3A4 (Homo sapiens) (UniProt P08684); experiment: qHTS Assay for Activators of Cytochrome P450 3A4 (AID 885); also: nearly all actives have a fitted effect of over 65% in size
Procedure, shortened: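 CYP3A4 activity: Luciferin-PPXE O-dealkylation, 25uM substrate, 200mM KPO4, RT throughout. Read-out is luciferase luminescence; higher values reflect activation.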

[11] = target: Ubiquitin carboxyl-terminal hydrolase 1 (Homo sapiens) (UniProt O94782); experiment: Inhibitors of USP1/UAF1: Pilot qHTS (AID 504865);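 also: rhodamine fluorescence freed from ubiquitin-rhodamine substrate followed over time; top concentration of the series differs between compounds; nearly all actives have a fitted effect of over 35% in size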
Sequence of Ubiquitin carboxyl-terminal hydrolase 1 (Homo sapiens) (O94782 whole entry, looked up): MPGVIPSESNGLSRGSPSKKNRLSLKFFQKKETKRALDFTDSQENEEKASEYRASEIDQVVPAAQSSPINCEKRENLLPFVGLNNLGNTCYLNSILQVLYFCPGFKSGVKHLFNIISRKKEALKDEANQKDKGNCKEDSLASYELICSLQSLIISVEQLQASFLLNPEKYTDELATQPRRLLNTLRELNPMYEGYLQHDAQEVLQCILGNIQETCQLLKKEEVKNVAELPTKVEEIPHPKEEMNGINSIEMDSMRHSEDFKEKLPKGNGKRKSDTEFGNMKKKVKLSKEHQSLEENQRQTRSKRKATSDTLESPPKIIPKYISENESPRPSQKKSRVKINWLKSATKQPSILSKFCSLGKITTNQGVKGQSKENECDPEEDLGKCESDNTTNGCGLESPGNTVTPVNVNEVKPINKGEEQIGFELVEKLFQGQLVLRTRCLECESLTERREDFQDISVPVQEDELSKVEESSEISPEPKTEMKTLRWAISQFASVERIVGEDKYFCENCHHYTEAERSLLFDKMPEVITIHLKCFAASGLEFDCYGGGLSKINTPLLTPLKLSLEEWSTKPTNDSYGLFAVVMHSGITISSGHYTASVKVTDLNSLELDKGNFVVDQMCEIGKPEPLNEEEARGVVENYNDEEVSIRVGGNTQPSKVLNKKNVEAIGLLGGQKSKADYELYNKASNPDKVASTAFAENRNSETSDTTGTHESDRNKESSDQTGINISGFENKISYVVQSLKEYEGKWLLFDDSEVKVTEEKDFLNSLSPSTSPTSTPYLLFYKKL
Procedure, shortened: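 Kinetic fluorescence assay: 1nM USP1/UAF1, 15 min compound preincubation, then 150nM Ub-Rho; 480/540 nm.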

Measured: Potency

CCN1C[C@@]2(C)CC[C@H](O)[C@@]34[C@@H]5C[C@H]6[C@H](O)[C@@H]5[C@](O)(C[C@@H]6OC)[C@H](C[C@@H]23)[C@H]14
inactive: [1] | [2] > 46 µM | [3] | [4] | [5] | [6]

C=CCCN1C[C@@H]2C[C@H](C1)c1cccc(=O)n1C2
inactive: [1] | [2] > 46 µM | [7] > 46 µM | [3] | [4] | [5] | [6]

O=C(O)[C@@H]1C[C@H]1[C@@H](NP(=O)(c1ccccc1)c1ccccc1)c1ccccc1
inactive: [1] | [3] | [8]

COc1cc2c(cc1OC)[C@]13CCN4CC5=CCO[C@@H]6CC(=O)N2[C@@H]1[C@H]6[C@@H]5C[C@H]43
inactive: [1] | [3] | [4] | [5] | [6]

CC[C@@H]1CN2CC[C@@H]1C[C@H]2[C@@H](O)c1ccnc2ccc(OC)cc12
active: [5] 0.0016 µM
inactive: [1] | [2] > 46 µM | [3] | [4] | [6]

CC[C@]1(O)C(=O)OCc2c1cc1n(c2=O)Cc2cc3ccccc3nc2-1
active: [1] 5.01 µM
inactive: [2] > 46 µM | [3] | [4] | [9] | [5] | [6]

O=c1cccc2n1C[C@H]1C[C@@H]2CN(CCO)C1
inactive: [2] > 46 µM | [3] | [8] | [4] | [5] | [6]
active: [1] 15.8 µM

CCCc1cc2c(n1Cc1cccc(Cl)c1)C(C)C1CN(C(=O)c3ccccc3)C(C)(C(=O)OC)C21 (stereo unspecified)
active: [1] 31.6 µM | [4] 5.01 µM | [9] 5.01 µM
inactive: [3] | [8] | [10]

COC(=O)[C@@]1(Cc2ccc(F)cc2)[C@H]2c3cc(C(=O)N(C)C)[nH]c3C[C@H]2CN1C(=O)c1ccccc1
active: [1] 20 µM | [9] 0.631 µM
inactive: [3] | [8] | [10]

CC(C)[C@H]1C(=O)N2CCC[C@@H]2[C@]2(O)O[C@@](NC(=O)[C@H]3C=C4c5cccc6[nH]cc(c56)C[C@H]4N(C)C3)(C(C)C)C(=O)N12
inactive: [2] > 46 µM | [7] > 46 µM | [5]
active: [1] 31.6 µM

C[C@H]1C(=O)O[C@H]2CCN3CC=C(COC(=O)[C@](C)(O)[C@@]1(C)O)[C@H]23
inactive: [1] | [2] > 46 µM | [7] > 46 µM | [3] | [4] | [5] | [6]

COc1ccc(C[C@@H]2NC[C@H](O)[C@H]2OC(C)=O)cc1
inactive: [1] | [2] > 46 µM | [3] | [8] | [4] | [6]

CC(C)[C@]1(NC(=O)[C@H]2C=C3c4cccc5[nH]cc(c45)C[C@H]3N(C)C2)O[C@@]2(O)[C@H]3CCCN3C(=O)[C@H](Cc3ccccc3)N2C1=O
active: [1] 31.6 µM | [6] 2 µM
inactive: [2] > 46 µM | [7] > 46 µM | [5]

CCCCCC[C@H]1C(=O)O[C@@H](C)[C@H](NC(=O)c2cccc(NC=O)c2O)C(=O)O[C@@H](C)[C@@H]1OC(=O)CC(C)C
inactive: [1] | [2] > 46 µM | [7] > 46 µM | [3] | [5] | [6]

COc1cc2c(cc1O)-c1c(O)c(OC)cc3c1[C@H](C2)N(C)CC3
inactive: [2] > 46 µM | [7] > 46 µM | [3] | [10]
active: [1] 3.16 µM | [5] 2.51 µM

c1cc2cc(c1)C[n+]1ccc(c3ccccc31)NCc1ccc(cc1)CNc1cc[n+](c3ccccc13)C2
inactive: [1] | [2] > 46 µM | [8] | [11]
active: [4] 2.51 µM

CCN(CC)c1ncnc2c1ncn2[C@@H]1O[C@@H](COP(=O)(O)OP(=O)(O)C(Br)(Br)P(=O)(O)O)[C@H](O)[C@H]1O
active: [1] 39.8 µM | [5] 0.631 µM
inactive: [2] > 46 µM | [3] | [8]
